# Only some compounds are listed: those with a hit (about 6.5% of all), similar ones and a draw of the others.
# VACV Venus inh: inhibitors of vaccinia virus (Venus reporter); 330,000 tested, 0.46% active; Vaccinia virus Venus reporter expression, fluorescence; Potency, µM (titrated, usually from 36.5 µM), for the others: top-dose activity change, negative = inhibition, usual class: inhibitors; calls by dose curve; tested in A549 cells; also: potency is read from the fitted curve at half-maximal effect; nearly all actives have a fitted effect of over 30% in size
# LASV entry inh: inhibitors of Lassa virus binding or cell entry; Potency, µM (series often up to 37.9 µM), for inactives: top-dose activity change, negative = inhibition, actives largely listed as inhibitors; Lassa virus pseudotype entry inhibition, cell reporter; 300,000 tested, 1.2% active; calls by dose curve; tested in HEK293 cells; also: potency is read from the fitted curve at half-maximal effect; nearly all actives have a fitted effect of over 50% in size
# FMDV antiviral: antivirals against foot and mouth disease virus; 410,000 tested, 1.2% active; FMDV antiviral cell-based qHTS; Potency, µM (doses to about 57.9 µM), inactives show at the top dose activity change, negative = inhibition, usual class: inhibitors; AID 1159524; calls by dose curve; tested in HEK293T cells; also: read-out not given here; potency is read from the fitted curve at half-maximal effect; nearly all actives have a fitted effect of over 45% in size
# Marburg entry inh: Marburg virus entry inhibition; Marburg virus pseudotyped entry inhibition, cell reporter; Potency, µM (doses to about 37.8 µM), for the others: top-dose activity change, negative = inhibition, hits mostly inhibitors; 300,000 tested, 1.8% active; AID 540276; calls by dose curve; tested in HEK293 cells; also: potency is read from the fitted curve at half-maximal effect
# HCMV antiviral: inhibitors of human cytomegalovirus; HFF cells, HCMV-luciferase reporter, 72 h; hits give low values; activity change, negative = inhibition, % at 57.5 µM; 410,000 tested, 4.5% active; AID 1259415; in the data active = activity change below about -60%; inconclusive = no clear call, values can overlap the other calls; inactive = above about -39%
#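 Two compound doses tested in HFFs infected with HCMV-luciferase, MOI 1 PFU/cell, 72 h at 37C. Lysate luminescence read with OneGlo; data normalized against buffer-only and 10uM Salinomycin inhibitor controls.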
# VACV mCherry inh: vaccinia inhibition (mCherry reporter); Vaccinia virus mCherry reporter infection, fluorescence; Potency, µM (doses to about 36.5 µM), without a hit: at the highest dose activity change, negative = inhibition, actives largely listed as inhibitors; 310,000 tested, 0.63% active; calls by dose curve; tested in A549 cells; also: potency is read from the fitted curve at half-maximal effect; nearly all actives have a fitted effect of over 35% in size
# Starred values were filed as active, the others as inactive; i = inactive; u = inconclusive; x = no result given; ! = not confirmed by another sample; [ ] = remark or other dose. % is scaled to controls: 0 for no effect and ±100 for the full control effect.
SMILES,VACV Venus inh,LASV entry inh,FMDV antiviral,Marburg entry inh,HCMV antiviral,VACV mCherry inh
Cc1cccc(-n2c(C)nc3ccccc3c2=O)c1C,-2%,-1%,-25%,4%[46.1 µM],-76*,-8%
O=C(c1ccccc1)N1CCN(CCc2ccncc2)CC1,-8%,-9%[46.1 µM],0%,24%[46.1 µM],-2,-8%
CCOc1ccc(NC(=O)COC(=O)c2ccccc2OCC(=O)N(C)C)cc1,-12%,x,x,x,x,-7%
Cc1oc(-c2ccc3c(c2)OCCO3)cc1C(=O)NCC(=O)O,-9%,u,28µM*,u,-13,-13%
Cc1cc(C(=O)COc2ccc(-c3nnco3)cc2)c(C)n1Cc1ccccc1,x,u,u,u,-70*,x
COc1cc2oc(=O)c(CC(=O)NCc3ccc(OC)c(OC)c3)c(C)c2cc1Cl,2%,8%[46.1 µM],-13%,15%[46.1 µM],19,4%
Cc1cccc(COCC(Cc2ccccc2)N2CCN(C(=O)c3ccc(Cl)c(Cl)c3)CCC2=O)c1 (centres undefined),u,15µM*,u,-45%,31,u
Cc1c(NC(=O)c2cccc(-c3cc4ccccc4oc3=O)c2)cccc1-c1nc2ncccc2o1,-20%,u,-23%,u,-68*,-9%
O=C(Nc1cccc(/C=C/c2nc3ccccc3c(=O)[nH]2)c1)c1ccccc1Cl,x,x,12%,x,40,x
c1cnc(OCCN2CC2)cn1,-12%,-5%,-4%,12%,-21,-14%
OC1(c2cccs2)CN(c2ccc(Br)cc2)C2=[N+]1CCCS2 (centres undefined),x,x,-17%,x,0,x
Cc1ccc(NC(=O)CN2CCCC2c2cccs2)cc1S(=O)(=O)N1CCCCC1 (centres undefined),x,x,u,x,-63*,x
COc1ccc(C2C(C#N)=C(N)Oc3c2ccc2cccnc32)cc1OC (centres undefined),u,u,3%,u,-101*,8.9µM*
Cc1cccc(C)c1OCCn1nc(C(=O)O)c2ccccc2c1=O,-3%,6.3µM*,u,10µM*,-27,x
O=C(O)c1ccc(/C=C(\c2nc3ccccc3[nH]2)c2nc3ccccc3s2)cc1,-17%,19%,-11%,u,-31,u
Brc1ccc2c(c1)C(c1cccs1)=NNC(c1cccnc1)=N2,x,-13%,-24%,u,-30,x
Cc1cccc(NC(=O)CSc2nc3ccccc3c3nc(CCc4c(C)n[nH]c4C)nn23)c1,-16%,u,u,18µM*,-82*!,-29%
CC(=O)c1ccc(C(=O)N2CCC(CO)(Cc3cccc(C(F)(F)F)c3)CC2)cc1,-16%,u,-30%,u,-75*,-8%
CC(=O)N1c2ccc(S(=O)(=O)N3CCC(C(=O)Nc4cccc(C)c4)CC3)cc2CC1C (centres undefined),-3%,u,u,u,-68*,-1%
C=C(C#Cc1ccc(OC)cc1)CCN1C=C(C(=O)OCC)C(c2ccccc2)NC1=O (centres undefined),x,u,x,6%[14.2 µM],x,x
CCOc1ccc(C(=O)Nc2cc(C)on2)cc1,x,u,30%,u,102,x
CC(=O)N(Cc1ccccc1)c1nccs1,x,x,x,x,12,x
Cc1cccc(C)c1-n1nnnc1C(c1cccc2ccccc12)N1CCC(n2c(=O)[nH]c3ccccc32)CC1 (centres undefined),-24%,x,-17%,x,5,-8%
COc1cccc(C2CC(=O)Nc3cc4c(cc32)OCO4)c1OC(C)C (centres undefined),-30%,-29%[46.1 µM],u,u,u,u
CCC(=O)NC(c1cc(Cl)c2ccccc2c1O)C1CC1 (centres undefined),x,x,-14%,x,2,x
SMILES,VACV Venus inh,LASV entry inh,FMDV antiviral,Marburg entry inh,HCMV antiviral,VACV mCherry inh
NC(CC(=O)NC(c1ccccc1)(c1ccccc1)c1ccccc1)C(=O)O (centres undefined),3%,2%,2%,-1%[46.1 µM],-69*,-3%
COc1cccc(NC(=O)c2nnn(Cc3ccc(OC)c(Br)c3)c2N)c1,-13%,-7%[46.1 µM],4%,-7%[46.1 µM],2,-18%
Cn1c(=O)[nH]c(Nc2ccccc2)c([N+](=O)[O-])c1=O,-1%,-13%,2%,8%[46.1 µM],-94*,-12%
COc1ccc(N2C(=O)C(OC(C)=O)C2c2ccc(C)cc2)cc1 (centres undefined),-6%,-24%,9%,-6%,-64*,-11%
O=C(/C=C/c1ccc(S(=O)(=O)N2CCOCC2)cc1)N1CCN(c2ccc(F)cc2)CC1,-26%,u,u,u,-63*,u
COc1ccc(OC)c(C(=O)N2CCOc3ccc(C(C)(O)CN(C)C)cc3C2)c1 (centres undefined),-6%,x,0%,x,x,-11%
COc1cc2c(NC3CCN(C(C)C)CC3)nc(N3CCCN(C)CC3)nc2cc1OCCOCCN(C)C,1.8µM*,x,x,x,x,1.6µM*
O=C(COc1ccc(S(=O)(=O)N2CCCCC2)cc1)N1CCOCC1,-8%,23%,-22%,0%,-9,-18%
CC(C)CC(N)c1csc(Nc2ncccn2)n1 (centres undefined),u,x,6%,x,-27,7.9µM*
CCOC(=O)c1c(C)[nH]c(C(=O)N/N=C/c2cccc(OC)c2)c1C,u,u,15%,u,-36,u
c1ccc2c(c1)Sc1ccccc1N2CC1CN2CCC1CC2 (centres undefined),-11%,x,-17%,x,-60*,-11%
CC(=O)NC(c1cc(Cl)c2ccccc2c1O)C(C)C (centres undefined),x,x,-27%,x,-9,x
CC(C(=O)Nc1ccc(Br)cc1C(=O)c1ccccc1)N1CCCCC1 (centres undefined),x,6%,-13%,u,-18,x
CCNC(=S)N(CCc1c(C)[nH]c2ccc(Cl)cc12)Cc1ccco1,-16%,7.9µM*,u,u,u,u
Cn1c(C(=O)NCc2cccc(Cl)c2)cc2oc3ccccc3c21,25%,u,-1%,u,-64*,-21%
CC1=C(c2ccc(Cl)cc2)S(=O)(=O)NC1=NCCCN1CCN(c2cc(C)ccc2C)CC1,11µM*,-17%[46.1 µM],u,-12%[46.1 µM],-100*,10µM*
Cc1cc(-c2ccccc2)cc(C)[n+]1Cc1ccccc1,-19%,x,u,x,-93*,i
COc1ccccc1C(=O)N[C@@H]1c2ccccc2C2(CCN(C(=O)c3ccnn3C)CC2)[C@H]1OC,7%,x,10%,x,x,-12%
c1csc(CNc2ncncc2-c2ccc3c(c2)OCO3)c1,0%,x,-4%,x,x,i
CCOc1ccc(NC(=O)NCCN2CCN(c3cc(Cl)ccc3C)CC2)cc1,-1%,u,-20%,9%[46.1 µM],-24,-1%
CCCCNC(=O)c1ccccc1Cl,x,27%,0%,15%,-107*,x
